Screening data (PubChem)
VACV mCherry inh – inhibitors of vaccinia virus infection (mCherry reporter signal); Potency, µM (titrated, usually from 36.5 µM), for inactives: top-dose activity change, negative = inhibition, actives largely listed as inhibitors; 310,000 compounds, 0.63% hits; Vaccinia virus mCherry reporter infection, fluorescence; calls by dose curve; tested in A549 cells; further: nearly all actives have a fitted effect of over 35% in size
HCV inh – HCV inhibition. Potency, µM (titrated, usually from 41.8 µM), for the others: at the top dose activity change, negative = inhibition, usual class: inhibitors. 340,000 compounds, 3.4% hits. Huh7.5.1 HCVcc-Cre infection, luciferase reporter, 44 h; active means well fitted inhibition curve with a large enough effect; inconclusive means small, poorly fitted or top-dose-only effect, or another doubt; inactive means no such curve, though single readings can be large or run the other way
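Antiviral activity was scored by luciferase reporter output from cells infected with HCVcc-Cre (~0.5 moi) in presence of compound, 44 h infection period, cells seeded 1,000/well 4 h prior.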
VACV Venus inh – inhibitors of vaccinia virus (Venus reporter) | Vaccinia virus Venus reporter expression, fluorescence | Potency, µM (titrated, usually from 36.5 µM), without a hit: at the highest dose activity change, negative = inhibition, most hits filed as inhibitors | 330,000 compounds, 0.46% hits | AID 720580; calls by dose curve; tested in A549 cells; further: nearly all actives have a fitted effect of over 30% in size
* = called active by the depositor; i = inactive; ? = inconclusive; nt = no result given; [ ] = dose if it differs, or a comment. Only some compounds are listed: those with a hit (about 3.3% of all), similar ones and a draw of the others. On the % scale 0 is the no-effect control and ±100 the full control effect; potency means the concentration at half of the fitted maximal effect.

SMILES | VACV mCherry inh | HCV inh | VACV Venus inh
CCOC(=O)c1c(C)nc2sc3c(=O)n(-c4ccc(C(C)=O)cc4)cnc3c2c1-c1ccc(OC)cc1 | nt | 9% | -22%
Cc1ccc2c(c1)N(CC(=O)NCc1cccc(Cl)c1)C(=O)c1cccnc1O2 | -10% | nt | -3%
O=C(NC1CCN(Cc2ccccc2)C1)c1cc(COc2ccc(F)cc2F)on1 (stereo not drawn) | nt | -17% | nt
C/C(=N\Nc1nc(C)cc(-c2ccccc2)n1)c1ccccc1 | i | 16µM* | -14%
CCCNC(=O)C(C)n1nc(C)c2c(C)n(-c3ccccc3)nc2c1=O (stereo not drawn) | -10% | nt | -9%
N=c1ccn(Cc2c(Cl)cccc2Cl)cc1 | -19% | ? | 7%
COc1cc(C(=O)Nc2nnc(C3=COCCO3)o2)cc(OC)c1OC | -5% | 0% | -2%
CCc1ccc(C(O)(CNCc2ccccc2)c2ccccc2)cc1 (stereo not drawn) | nt | -2% | nt
CCCOc1ccccc1/C=C1\SC(N2CCCCC2)=NC1=O | -14% | 10µM* | 6%
N#CC1=C(N)Oc2c(ccc3cccnc23)C1c1cccnc1 (stereo not drawn) | nt | 3.5µM* | nt
O=C([C@@H]1C[C@@H](Sc2nc3ccccc3[nH]2)CN1Cc1ccc(Cl)cc1)N1CCN(c2ccccc2F)CC1 | -10% | nt | -22%
COc1cc(/C=N/NC(=O)c2ccncc2)ccc1OC(C)=O | nt | 9% | nt
O=C(Cn1c(=O)oc2cc(S(=O)(=O)NCc3ccccc3)ccc21)NCc1ccc(F)cc1 | -19% | nt | -5%
O=C1NC(=Nc2ccccc2)S/C1=C\c1cccn1-c1ccccc1 | nt | 2.8µM* | ?
Cc1cccc(N2CCN(C(=O)c3ccc4c(c3)N(Cc3cccc(Cl)c3)C(=O)c3ccccc3S4=O)CC2)c1C (stereo not drawn) | -28% | nt | -19%
CN1CCN(c2c(/C=N/O)c3ccccc3n2C)CC1 | -6% | -18% | -7%
COc1ccc(N2C(=O)C(CN3CCN(C)CC3)C2c2ccccc2)cc1 (stereo not drawn) | nt | 35µM* | nt
Cc1c(CN2CCOc3c(O)cc(-c4nc5ccccc5s4)cc3C2)cnn1C | -25% | nt | -13%
O=C1C2CCCCC2C(=O)N1c1ccc(S(=O)(=O)Nc2ncccn2)cc1 (stereo not drawn) | -7% | 23% | 4%
COc1ccc(Nc2ccccc2N)cc1 | 1% | ? | 37%
Cc1c(O)ccc(C(=O)CN2CCN(c3ccc(F)cc3)CC2)c1O | nt | -11% | nt
Cc1nnc(N2CCCC(C(=O)NCc3ccccc3F)C2)c2nn(-c3ccccc3)c(C)c12 (stereo not drawn) | nt | -16% | nt
Cc1cc(NC(=O)c2cn(C3CCCCC3)c(=O)c3c2c2ccccc2n3C)no1 | -17% | 11µM* | -21%
CCc1cccc2c(N=O)c(O)[nH]c12 | -28% | 1% | -21%
Clc1ccc(COc2ccccc2CNCc2cccnc2)cc1 | -11% | 10µM* | -7%
SMILES | VACV mCherry inh | HCV inh | VACV Venus inh
CCC(=O)c1cn(CC(=O)Nc2cc(C)ccc2C)c2ccccc12 | nt | 1% | nt
CCOc1ccc(CNC(=O)c2ccccc2NC(=O)c2nsc3ccccc23)cc1 | -21% | nt | ?
CC(=O)c1cccc(Nc2nc(-c3cccnc3)cs2)c1 | ? | ? | -25%
Cc1ccc(C(CNC(=O)Nc2ccc(Cl)cc2)N2CCN(C)CC2)cc1 (stereo not drawn) | -25% | 13µM* | -19%
COc1ccc(C(=O)O/N=C(\N)Cc2ccc(Cl)c(Cl)c2)cc1OC | ? | 22µM* | ?
COc1ccccc1NC(=O)C1CC(C)OC1=O (stereo not drawn) | -1% | 6% | 11%
O=C(Nc1ccccc1)c1ccc(-c2ccc([N+](=O)[O-])cc2)o1 | -4% | -15% | -15%
Nc1nc(=S)[nH]c2n[nH]nc12 | -19% | nt | -18%
CCCN(C(=O)Cc1nc(-c2ccc(OC)cc2)no1)c1ccccc1C | -7% | nt | -5%
O=C(Nc1cccc(-c2nc3ncccc3o2)c1)c1sc2cc(Cl)ccc2c1Cl | i | 8.9µM* | -7%
O=C(O)c1ccccc1NCc1cccs1 | nt | 11% | nt
CCN(CC(=O)Nc1c(F)cccc1F)C(=O)c1cc(-c2cccs2)nn1-c1ccccc1 | i | 14µM* | -10%
O=C(O)COc1ccc(/C=C/C(=O)c2ccc3ccccc3c2)cc1 | i | 2% | -10%
Cc1cc(N(C)C)ccc1/C=C/c1ccnc2ccccc12 | -19% | nt | 18%
CC(=O)Nc1ccc(N/C=C/C(=O)c2ccc(C)o2)cc1 | -12% | 17% | -13%
CCOC(=O)c1sc2nc(-c3ccco3)c3c(c2c1N)CC(C)(C)OC3 | 10µM* | ? | 13µM*
COCC(C)n1c(C)cc(C(=O)CSc2nnc(-c3ccco3)o2)c1C (stereo not drawn) | -15% | ? | -5%
COCCn1c(C)cc(C(=O)CSc2nc(C)nc3sc4c(c23)CCC4)c1C | nt | 10µM* | nt
Cc1cccc(NC(=O)COC(=O)CN2C(=O)c3ccccc3C2=O)c1C | i | nt | -10%
N/C(Cc1ccc(Cl)cc1)=N\OC(=O)c1ccccc1 | -12% | -1% | -19%
COc1cc(OC)cc(-c2cc3ccc(OC)cc3cn2)c1 | -14% | ? | ?
O=C(Nc1ccc(F)cc1)c1cccc(N2C(=O)C3C4CCC(C4)C3C2=O)c1 (stereo not drawn) | -6% | 5% | -25%
COc1ccc(C(=O)NC2CC3CCCC(C2)N3Cc2ccccc2)cc1OC (stereo not drawn) | nt | -9% | nt
CCOC(=O)c1cc2c(=O)n3cccc(C)c3nc2n(CC(C)C)c1=NC(=O)c1ccco1 | ? | ? | -8%
O=C(Cc1cccs1)Nc1nc(-c2ccc(F)cc2F)cs1 | nt | 11µM* | nt
SMILES | VACV mCherry inh | HCV inh | VACV Venus inh
CCOc1ncnc2c1[nH]c1ccccc12 | ? | 10µM* | -26%
O=C(Oc1cccc(NC2=NS(=O)(=O)c3ccccc32)c1)c1cccnc1 | i | 7% | -7%
C/C(=N\Nc1nc(C)cc(-c2ccccc2)n1)c1ccc(C)o1 | ? | ? | -20%
O=S(=O)(c1cccc(C(F)(F)F)c1)N1CCN(c2nc(-c3ccccc3)nc3ccccc23)CC1 | -9% | nt | -14%
COc1ccc(NC(=O)CSc2ccc3ccccc3c2)cc1S(=O)(=O)N1CCCCC1 | -23% | 5µM* | ?
CC(=O)NC1=CC(=O)c2nonc2C1=O | 1.6µM* | nt | 1.8µM*
CN(C)c1ccc(-c2n[nH]c(=S)n2-c2ccccc2)cc1 | -18% | -5% | -19%
COc1ccc(C)cc1NC(=O)Nc1cccc(OCc2cc(=O)n3ccc(C)cc3n2)c1 | -15% | nt | -8%
C=C(c1nc2ccccc2s1)C1Cc2cccc3c2N(CCC3)C1 (stereo not drawn) | i | nt | i
Cc1ccc(Nc2nc(-c3cccnc3)nc3ccccc23)cc1 | -6% | 1.1µM* | ?
